Data taken from the supplement of paper PMC10338343.
± gives the standard deviation.

Test system: MILI (PIWIL2) piRISC loaded with piRNA #1 (26 nt)
Experiment: pre-steady-state target cleavage rate (min^-1); guide: piRNA #1 5'p-UGAGGUAGUAGGUUGUAUAGUAUCCA; MIWI and MILI are mouse PIWI proteins and EfPiwi is from a freshwater sponge; tags in brackets are library labels; higher = faster piRNA-guided slicing of the target
Conditions: auxiliary factor: 500 nM mouse GTSF1
Outline: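 Cleave-'n-Seq: 1 nM active affinity-purified piRISC with one synthetic guide and 0.1 nM transcribed, DNA-blocked target RNA library were mixed, with or without 500 nM GTSF1 partner protein, in HEPES–potassium acetate buffer at 33 °C for 0–8 or 0–960 min. Uncleaved targets were sequenced and normalised to depth and to weakly complementary targets, three trials were pooled, and k3 was capped at 0.0001 min^-1. The pre-steady-state cleavage rate was fitted […].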

Question: Which “pre-steady-state target cleavage rate” value does the source give for GGAGACCUAUGAUAACAUCCUACUAGCUCA here?
Answer: 0.00409 ± 0.0032

Question: How did the “pre-steady-state target cleavage rate” value turn out when GGAGACGAUAGUAUACAACCAACUACCUCA was run?
Answer: 0.00662 ± 0.0036

Question: Which “pre-steady-state target cleavage rate” value does the source give for GGAGACGAUAGUAUACAACCUACUACCACA here?
Answer: 0.136 ± 0.015

Question: GGAGACCUAUCAAUACAACCUACUAGCUCA was tested. Which “pre-steady-state target cleavage rate” value did it give?
Answer: 0.0299 ± 0.0076

Question: For GGAGACCUAACUAUACAACCUACUAGCACA, which “pre-steady-state target cleavage rate” value is on record?
Answer: 0.00779 ± 0.0065

Question: With GGAGACCUAUGAUUACAACCUACAUACCUCA as the sequence, how does the “pre-steady-state target cleavage rate” value read?
Answer: 0.00484 ± 0.0019

Question: How did the “pre-steady-state target cleavage rate” value turn out when GGAGACCAUACUAUACAACCAACUACCACA was run?
Answer: 0.00384 ± 0.0026

Question: With GGAGACCUUACUAUUCAUCCUACUACCUCA as the sequence, how does the “pre-steady-state target cleavage rate” value read?
Answer: 0.231 ± 0.018

Question: For GGAGACCUUACUUUACAACCUACUAGCUCA, which “pre-steady-state target cleavage rate” value is on record?
Answer: 0.111 ± 0.02

Question: Which “pre-steady-state target cleavage rate” value does the source give for GGAGAGGUUAGUAUACAACCUACUACCUCA here?
Answer: 0.0314 ± 0.0096

Question: For GGAGAGGAAACUAUAGAACCUACUACCUCA, which “pre-steady-state target cleavage rate” value is on record?
Answer: 0.178 ± 0.018

Question: For GGAGACGAUACUAUUGUACCUACUACCUCA, which “pre-steady-state target cleavage rate” value is on record?
Answer: 0.119 ± 0.0095

Question: How did the “pre-steady-state target cleavage rate” value turn out when GGAGACCUAUGUAUACUACCUAGUACCUCA was run?
Answer: 0.00575 ± 0.0022

Question: For GGAGACCUAUCUAUACAACCAACUACCUCA, which “pre-steady-state target cleavage rate” value is on record?
Answer: 0.00522 ± 0.0024

Question: For “GGAGACCAUACUAUACAACGAUGAUGGAGA [g12:g23:cont:t1A]”, which “pre-steady-state target cleavage rate” value is on record?
Answer: < 0.0001

Question: For GGAGACCUAUGUAUACAUCCUACUAGCUCA, which “pre-steady-state target cleavage rate” value is on record?
Answer: 0.0312 ± 0.0078

Question: How did the “pre-steady-state target cleavage rate” value turn out when GGAGAGGAUACUAUACAUGGUACUACCUCA was run?
Answer: 0.00387 ± 0.0028

Question: With GGAGACCUAUCUAUCCAACCUACUACCUCA as the sequence, how does the “pre-steady-state target cleavage rate” value read?
Answer: 0.0742 ± 0.0096

Question: How did the “pre-steady-state target cleavage rate” value turn out when GGAGACCUAACUAUACAACCUACUGACCUCA was run?
Answer: 0.163 ± 0.04

Question: GGAGACCUUACUAAACAACCUACUACCACA was tested. Which “pre-steady-state target cleavage rate” value did it give?
Answer: 0.128 ± 0.017

Question: For GGAGACCUAUGUAUACAAGCUACUACCUCA, which “pre-steady-state target cleavage rate” value is on record?
Answer: 0.147 ± 0.013

Question: GGAGACCUAACUAUUGAACCUACUACCUCA was tested. Which “pre-steady-state target cleavage rate” value did it give?
Answer: 0.0878 ± 0.011

Question: For GGAGACCAUAGUAUACAACCUAGUACCUCA, which “pre-steady-state target cleavage rate” value is on record?
Answer: 0.0677 ± 0.011

Question: Which “pre-steady-state target cleavage rate” value does the source give for GGAGACGAUAGUAUACAACGUACUACCUCA here?
Answer: 0.0209 ± 0.0035

Question: How did the “pre-steady-state target cleavage rate” value turn out when GGAGACCUAAGAUUACAACCUACUACCUCA was run?
Answer: 0.0144 ± 0.0043

Question: For GGAGACCUAUGAUUACAUCCUACUAGCUCA, which “pre-steady-state target cleavage rate” value is on record?
Answer: 0.00651 ± 0.0025

Question: GGAGAGAGAUACUAUACAACCUACUACCUCA was tested. Which “pre-steady-state target cleavage rate” value did it give?
Answer: 0.201 ± 0.013

Question: Which “pre-steady-state target cleavage rate” value does the source give for GGAGUGGAUUCAAUACAACCUACUACCUCA here?
Answer: 0.142 ± 0.0076

Question: How did the “pre-steady-state target cleavage rate” value turn out when GGAGACCUAUCUAAACAACCUUCUACCUCA was run?
Answer: 0.00634 ± 0.0024

Question: Which “pre-steady-state target cleavage rate” value does the source give for GGAGACCUUACUAUACUACCUACUACCUGA here?
Answer: 0.105 ± 0.014

Question: With GGAGACCUUACUAUACUACCUACUUCCUCA as the sequence, how does the “pre-steady-state target cleavage rate” value read?
Answer: 0.119 ± 0.019

Question: GGAGUGGAUAGUAUAGAACCUACUACCUCA was tested. Which “pre-steady-state target cleavage rate” value did it give?
Answer: 0.146 ± 0.013

Question: How did the “pre-steady-state target cleavage rate” value turn out when GGAGUGGAUUCUAUACAACCAACUACCUCA was run?
Answer: 0.00438 ± 0.0023

Question: How did the “pre-steady-state target cleavage rate” value turn out when GGAGACCUAUGAAUACAAGCUACUAGCUCA was run?
Answer: 0.00622 ± 0.0027

Question: GGAGACCUAUGAUUACUACCUACUACCUCA was tested. Which “pre-steady-state target cleavage rate” value did it give?
Answer: 0.00306 ± 0.0021

Question: For GGAGACCUAUGAAUACAACGUACUAGCUCA, which “pre-steady-state target cleavage rate” value is on record?
Answer: 0.0036 ± 0.0035

Question: With GGAGUGCAUACUAUACAACCUACUUCCUCA as the sequence, how does the “pre-steady-state target cleavage rate” value read?
Answer: 0.00653 ± 0.0022

Question: Which “pre-steady-state target cleavage rate” value does the source give for GGAGACCUAACUAUACAACCUACUUCGUCA here?
Answer: 0.0423 ± 0.017

Question: Which “pre-steady-state target cleavage rate” value does the source give for GGAGUGGAUACUAUACAACCAACUAGCUCA here?
Answer: 0.00229 ± 0.0021

Question: Which “pre-steady-state target cleavage rate” value does the source give for GGAGACCUAUGUAUACAAGCUACUACCUGA here?
Answer: 0.0868 ± 0.015
